Data as given in PubChem BioAssay AID624305 (National Center for Advancing Translational Sciences (NCATS), 2012).
Records with an inconclusive call do not appear. Unmarked numbers belong to inactive results. The source made the active and inactive calls. Calls come from the whole dose curve; as a rule, active = well fitted activation curve with a large enough effect; inconclusive = small, poorly fitted or top-dose-only effect; inactive = no such curve, though single readings can be large or run the other way.

Test: qHTS assay for re-activators of p53 using a Luc reporter: Hit Validation; note: nearly all actives have a fitted effect of over 75% in size; for activation: 0% is about no effect
Details: p53-responsive luciferase reporter cells, luminescence, H1299 line expressing heat-sensitive Ala138Val p53; series mostly up to 46.1 µM
Outline: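 H1299 (p53-null) cells stably carrying p53-A138V and a BP100-luciferase reporter, 1000 cells/well, treated 24 h at 37 deg C. Compounds at several concentrations, 1:5 dilution; nocodazole control; luminescence read after 10 min with detection reagent.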
Potency is the fitted concentration of half-maximal effect.

Compound	Potency	activation
Cc1ccc(OCCN2CCOCC2)cc1C	inactive	–
c1ccc2cc3c(NCCN4CCOCC4)ccnc3cc2c1	inactive	–
Cc1ccc(C(=O)Nc2nnc(SCC(=O)N3CCCc4ccccc43)s2)cc1	inactive	–
c1ccc(Oc2cc(-n3cncn3)ncn2)cc1	inactive	–
Cc1ccc(/C=C(\C#N)C(=O)NCC2CCCO2)o1 (stereo not drawn)	inactive	–
CCOc1ccc(-c2nnc(SCC(=O)N3CCNC3=O)o2)cc1	2060 nM (active)	–
Cc1ccc(NC(=O)CCN2C(=O)c3cccc([N+](=O)[O-])c3C2=O)c(Br)c1	inactive	–
COCCSc1nnc(NC(=O)CCS(=O)(=O)c2ccccc2)s1	–	-38.9% [at 9.22 µM]
c1ccc(COc2ccc(OCCOCCn3cncn3)cc2)cc1	2910 nM (active)	–
O=C(c1cccs1)c1coc2ccc(O)cc12	16400 nM (active)	–
O=C(c1ccco1)n1c(=S)nc2ccccn21	7310 nM (active)	–
O=C(NCCC1=CCCCC1)c1ccc(F)c(S(=O)(=O)N2CCOCC2)c1	inactive	–
O=C(/C=C/c1cccs1)Nc1ccc(Br)cn1	1840 nM (active)	–
Cc1ccc2cc3c(N)c(C(=O)N4CCOCC4)sc3nc2c1	1030 nM (active)	–
COc1ccc2oc(C(=O)Nc3nnc(C)s3)c(C)c2c1	1840 nM (active)	–
Cc1cc(C(=O)Nc2ccc(Br)cn2)sc1C	2060 nM (active)	–
CC(C)CNC(=S)Nc1ccc(Oc2ccccc2)cc1	inactive	–
C=CCn1c(C)cc(C(=O)CSc2nc3ccccc3o2)c1C	731 nM (active)	–
CC1(C)Oc2ccc(NC(=O)C3COc4ccccc4O3)cc2O1 (stereo not drawn)	1300 nM (active)	–

Compound	Potency	activation
CCc1ccc2c(CN(CC)Cc3nc4ccccc4c(=O)[nH]3)cc(=O)oc2c1	–	-11.9% [at 9.22 µM]
COC(=O)c1ccc(-c2nc(-c3cccs3)no2)cc1	146 nM (active)	–
O=C(NC(=S)Nc1ccccc1Br)C1CCCCC1	20600 nM (active)	–
COc1ccc2nc(NC(=O)Nc3ccccc3OC)sc2c1	9200 nM (active)	–
O=C(NN=C1CCCCCC1)c1cccs1	–	12.5% [at 9.22 µM]
c1ccc(-c2cn3c(n2)-c2ccccc2C3)cc1	206 nM (active)	–
COc1cccc(N(C(=O)c2nc3nccc(C)n3n2)c2nc3ccccc3s2)c1	7310 nM (active)	–
Cc1nc(NCCc2ccccc2)c2nnn(Cc3ccccc3Cl)c2n1	inactive	–
CCCCn1c(/C=N/Nc2nc3ccccc3[nH]2)nc2ccccc21	23100 nM (active)	–
C/C(=N\N=c1/scc(C)n1Cc1ccco1)c1cccc([N+](=O)[O-])c1	inactive	–
Cc1ccc(CCc2nnc(SCC(=O)Nc3cccc(Cl)c3)n2-c2ccccc2)o1	inactive	–
Clc1ccc(OCc2nc(-c3ccccn3)n[nH]2)cc1	inactive	–
COc1ccccc1C(=O)CSc1nccn1C	inactive	–
COc1ccc([N+](=O)[O-])cc1NC(=O)C1CCCCC1C(=O)O (stereo not drawn)	inactive	–
CN1CCN(C2=C(Cl)C(=O)N(Cc3ccccc3)C2=O)CC1	inactive	–
Cc1ccc(C(=O)OCC(=O)NCC2COc3ccccc3O2)cc1 (stereo not drawn)	inactive	–
COc1ccc(CCC(=O)NC(C)C2CCCO2)cc1 (stereo not drawn)	inactive	–
N/C(=N\OC(=O)c1cc(Cl)ccc1Cl)c1ccccn1	920 nM (active)	–
O=C(c1cccc(S(=O)(=O)NCc2ccc3c(c2)OCO3)c1)N1CCCC1	inactive	–
